Measurements reported in the supplement of paper PMC6555819.

tested on: PPARa:RXRa (NR concentration 270 nM, RXRa partner concentration 90 nM); test: PBM binding z-score (relative to random genomic background probes); higher = stronger binding; sequences stand for … in GC…GCGATTGACAGCGTAGAATGAAGG
Procedure: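 Protein-binding microarray (Agilent 4x180K custom design, double-stranded 60-nt probes: 5' GC cap, 34-nt variable region, 24-nt constant primer region; full probe sequence given). Purified or IVT nuclear receptor:RXRα heterodimers (3:1 NR:RXRα, mostly 270:90 nM) or homodimers were incubated for 1 h in PBS with 2% milk and no ligand, then detected with Alexa488 antibodies. Fluorescence from o1-orientation probes (~5 replicates averaged) was converted to z-scores against 500 random hg19 background probes. Variable regions are seed direct-repeat (DR0–DR5) sites, all their single-nucleotide variants and half-site ablations.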

| Sequence | PBM binding z-score |
| --- | --- |
| GCATATAGGTAATACAAGGTCAAAGTCCGATTGT | 4.21 |
| ACTAGTTGGTCAGCTGAGGTCACACCCAATTCGG | 3.46 |
| CAAACTAGTTCAAGAGGTCAAAGTCCGCTTCCCG | 5.38 |
| CGAACGAGGTCAAAGGACAGTGAAAGGCGACGTA | 6.37 |
| CTATGTAGGTTAGGGGGGTCATTCAGTTTGAAAG | 5.95 |
| TGAATGAGGTTAAATATCAGGGAACGTGGCGTCG | 3.72 |
| CCAACTAGGTCAAAGGACAGTGAAAGGCGACGTA | 5.08 |
| AGTCAAAGTTGAGGACGAGGTAACGTAAAGCACG | 0.937 |
| TCTAGTTGGTCACGGAGGGCACACACGACGGGTA | 1.38 |
| CGTCCAAGGTTAAGGTCAGTGAAAGAGACTCGAA | 3.78 |
| TAGCCTAGTTCATGCGGGCCAGTATAGTGTCGGC | 0.278 |
| GATACAGGGTCAGCTACAGGCCAGAGTATGGAAA | 4.88 |
| ATATGTAGGTTACCTGGGGTCATTCAGACTAGGC | 5.73 |
| TTGCCTAGGTCATTGGGCCAGTATAGTACGCATC | 3.86 |
| CCGAGGAGGTTACGAGGGGGCATTCAGTGCGAAT | 4.29 |
| AATACAAGGTCATCGTAGGCCAGAGTACGCACAG | 5.75 |
| CAAACCAGGTCAAAGGTCAAAGTCGAGCCAACCA | 7.46 |
| GATATAGGGTCAGCTAGAGGCCAGAGTATGGAAA | 4.76 |
| ATATGTAGTTTATCGGGTCATTCAGTTTGCGCAT | 3.2 |
| TACCCTAGGTCATGGGCCAGTATACCACGCGAAC | 4.51 |

| Sequence | PBM binding z-score |
| --- | --- |
| TTACCAAGGTGAACGGTCGTTGATGCACGCCTTG | 2.04 |
| TGTATGAGGTTAAAGATCAGGGAACGTGGCGTCG | 4.16 |
| AGCGAAAGGTCGAGGTGAGTATAGAGAAAGGGAA | 4.51 |
| CGAACTAGGTCATTGACAGGACAATGAATAGTAA | 5.06 |
| GGAACGAGGTCATTCGAGTTGATAGCATGGCGAT | 5.98 |
| ATCGAAAGGTCCACGAGGTGAGTATACACCGTTT | 0.734 |
| CAAACTAGGTCACAAAAGGTCAAAGTCGAATGAC | 6.35 |
| CGTCCAAGGACAATGCTAGGTCAGTGAAAGCATT | 0.16 |
| CGAACTAGGTCATCCAGGACCGTGAATACATTGA | 4.4 |
| GCTGCTAGGTCAACTGATGGTCACCTAAAGCTCG | 3.99 |
| CCTTACGGGTCACTGACAGGTTATAGCGTTTGGA | 5.13 |
| TCTAGTTGGTCACGGAGGTCCCACACGACGGGTA | 0.66 |
| GCTTACAGGTCAAAGGTTATAGCATGAATAGAAT | 7.1 |
| CCAGACAGGTGAGAAGGTAACTCAGCCTCGATTA | 0.833 |
| CCTACTGGGCCATTCAGAGGTCAATGATCATATG | 3.87 |
| AGTCAAAGTTCATCTAGGTAACATAAGATATGCT | 5.11 |
| CAAAATAGGTCACCGGAAGGTCAAAGTCCGCATG | 6.51 |
| CAAACCAGGTCAAGAGGTCAAAGTCCGCTTCCCG | 6.68 |
| ACTTACGGCTCAACGAGGTTATAGCACGCGTATA | 0.734 |
| CCGAATAGGTTACGAGGGGGCATTCAGTGCGAAT | 3.85 |
